In PubChem BioAssay (NCI):
About 83,000 compounds went through this panel and 20% of them were active in at least one assay; those are over-represented in the sample as a whole.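 Compound tested at a single concentration for 48 hours in 96-well plates; a percent growth value below 10 was scored as active.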 Activity calls are given as the source filed them.

system: HL-60(TB) leukemia; assay: NCI-60 one-dose screen, 48 h (100 = growth as untreated, 0 = no growth, -100 = all killed); settings: 10 µM unless noted

Q: `CC(C)N(C(=S)SSC(=S)N(C(C)C)C(C)C)C(C)C` was tested. Which growth did it give?
A: 122% (inactive)

Q: With `CC(=O)N[C@@H](CCC(N)=O)C(=O)O` as the molecule, how does the growth read?
A: 107% (inactive)

Q: With `Cc1cnc(C(=O)Nc2nc3ccc(S(=O)(=O)Nc4ccc(C(C)(C)C)cc4)cc3[nH]2)cn1` as the molecule, how does the growth read?
A: -18.2% (active)

Q: For `CC(=O)OCC1=CC2OC(=O)C3=COC(OC4OC(CO)C(O)C(O)C4O)C1C32` (stereo not given), which growth is on record?
A: 120% (inactive)

Q: How did the growth turn out when `COc1cc2nc(Sc3sc(N)nc3C)n(-c3ccc(Oc4ccccc4)cc3)c(=O)c2cc1OC` was run?
A: 78.9% (inactive)

Q: For `O=C(CSC(=S)N1CCCCC1)Nc1ccccc1`, which growth is on record?
A: 100% (inactive)

Q: `CCCC(OC(C)=O)c1ccc2c(c1)OCO2` (stereo not given) was tested. Which growth did it give?
A: 98.7% (inactive)

Q: Which growth does the source give for `O=c1oc2ccc(Cl)cc2c(=O)n1-c1ccc(F)cc1F` here?
A: -28.8% (active)

Q: With `CCCCCCCCCCCCCCCCCC1=NC(C)(C)CN1C(C)(C)CO` as the molecule, how does the growth read?
A: -66.9% (active)

Q: With `Cc1nnc2nc(N)[nH]n2c1=O` as the molecule, how does the growth read?
A: 99.6% (inactive)

Q: With `CN1CCN(c2ccc3nc(/N=C/c4ccc5sc(-c6ccc([N+](=O)[O-])cc6)nc5c4)sc3c2)CC1` as the molecule, how does the growth read?
A: 109% (inactive)

Q: With `CC1=NN2C(=NC3=C(CCC/C3=C\c3ccc(Cl)cc3)C2c2ccc(Cl)cc2)S1` (stereo not given) as the molecule, how does the growth read?
A: 63.2% (inactive)

Q: With `COc1cc(Br)c(-c2nc(-c3ccccc3)c(-c3ccccc3)n2Cc2ccccc2)cc1OC` as the molecule, how does the growth read?
A: 18.6% (inactive)

Q: With `COc1ccc(C(=O)/C=C/c2ccc(/C=C/c3cc(OC)c(OC)c(OC)c3)cc2)cc1` as the molecule, how does the growth read?
A: 21.5% (inactive)

Q: For `Cc1ccc(S(=O)(=O)n2cc(C(=O)C(=O)N3CCOCC3)c3ccccc32)cc1`, which growth is on record?
A: 66.6% (inactive)
